Among all 220,000 compounds or so, about 530 (0.24%) were called active. Only a selection was taken, and actives are over-represented in it overall. Measured potencies and affinities stand elsewhere. Values without a mark were called inactive. No stated cut-off is given here; in the data, active means inhibition above about 13%; inconclusive means no clear call, values can overlap the other calls; inactive means below that.
Biological target: Bifunctional protein GlmU (Mycobacterium tuberculosis (strain ATCC 25618 / H37Rv)) (UniProt P9WMN3)
Assay: inhibition of mycobacterial GlmU enzyme – biochemical, glucosamine-1-phosphate acetyltransferase (AID 1376);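 further: 0% = complete reaction with vehicle and 100% = reaction without substrate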
Details: M. tuberculosis GlmU acetyltransferase enzyme assay; stronger effect = higher value;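 tested at 30 µM in the primary screen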

Bifunctional protein GlmU (Mycobacterium tuberculosis (strain ATCC 25618 / H37Rv)), sequence (P9WMN3 whole entry, looked up): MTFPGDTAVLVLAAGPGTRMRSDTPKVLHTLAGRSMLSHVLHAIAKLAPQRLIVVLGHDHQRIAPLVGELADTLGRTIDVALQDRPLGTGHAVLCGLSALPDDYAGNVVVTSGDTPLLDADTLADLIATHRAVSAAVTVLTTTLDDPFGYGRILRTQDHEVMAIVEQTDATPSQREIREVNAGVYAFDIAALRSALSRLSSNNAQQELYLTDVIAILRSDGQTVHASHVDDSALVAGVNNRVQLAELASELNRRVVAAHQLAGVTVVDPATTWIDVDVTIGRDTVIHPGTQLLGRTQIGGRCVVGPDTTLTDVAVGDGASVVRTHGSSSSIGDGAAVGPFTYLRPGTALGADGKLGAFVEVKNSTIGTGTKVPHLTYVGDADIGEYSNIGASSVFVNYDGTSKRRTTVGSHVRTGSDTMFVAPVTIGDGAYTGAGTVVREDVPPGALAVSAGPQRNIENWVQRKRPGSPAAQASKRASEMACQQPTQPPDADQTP

| SMILES | inhibition |
| --- | --- |
| O=S(=O)(Nn1c(O)c(C=C2N=c3ccccc3=N2)sc1=S)c1ccccc1 | 7.14% |
| Cc1sc2nc(SCc3nnc(-c4cccs4)o3)n(C3CCCC3)c(=O)c2c1C | -5.93% |
| COc1cc(NC(=O)c2cccc(COCC(F)(F)C(F)F)c2)cc(OC)c1OC | -1.01% |
| CCN1C(=O)/C(=C\c2ccc([N+](=O)[O-])s2)C(=O)NC1=S | 92.2% (active) |
| O=C(Nc1c(F)c(F)c(F)c(F)c1F)C1CCCCC1 | -1.91% |
| C=CCOc1ccc(Br)cc1/C=N/O | -4.35% |
| CCN(CC)C(=S)SCC(=O)c1ccccc1 | 2.19% |
| Cc1cc(C)n2nc(CC(=O)NCc3ccc(F)cc3)nc2n1 | 3.44% |
| CCOc1ccc(-c2cc3cc(OC)c(OC)cc3c(C)n2)cc1 | -1.9% |
| CCOC(=O)N1CCC(N(CCN(C)C)C(=S)Nc2ccccc2Cl)CC1 | 0.75% |
| C#CCOc1ccc2c(C)cc(=O)oc2c1 | 13.2% (active) |
| N#Cc1c(-c2ccccc2)nc(SCC(=O)Nc2ccccc2)[nH]c1=O | 3.28% |
| O=C(OC1Cn2c(=O)ccc(=O)n2C1)c1ccc([N+](=O)[O-])cc1 | 1.59% |
| OCC#CC[N+]1(CC#Cc2ccccc2)CCOCC1 | -6.73% |
| O=C(COc1ccc(Cc2ccccc2)cc1)c1ccc(F)cc1 | -3.15% |
| O=c1[nH]c(=O)n(-c2cccc3ccccc23)c(O)c1/C=N/N1CCCCC1c1cccnc1 (stereo not drawn) | -5.46% |
| COC(=O)CN(c1nc(C)c(Cl)c(OC)n1)S(=O)(=O)c1ccc(C)cc1 | 25.4% (active) |
| O=C(c1ccc(C(F)(F)F)cc1)c1c[nH]c(C(=O)NCCCn2ccnc2)c1 | -1.27% |
| O=C1c2ccccc2C(=O)N1OCc1ccc(Cl)cc1 | -2.04% |
| COc1cc(S(=O)(=O)N2CCOCC2)ccc1NC(=O)CSc1nnc(N)s1 | 10.7% |
| O=C(CSCc1ccc(Cl)cc1Cl)Nc1ccccc1C(=O)Nc1ccc(C(=O)O)cc1 | -3.25% |
| COCCNc1nc(SCc2ccccc2)nc2sc3c(c12)CCC3 | -0.26% |
| O=C(CSc1ccc(-c2ccccn2)nn1)NC1CCCCC1 | -1.08% |
| COc1ccc(F)cc1S(=O)(=O)Nc1ccc2c(c1)OCCO2 | 2.41% |

| SMILES | inhibition |
| --- | --- |
| Cc1ccc(-c2nc(SCC(=O)NCC3CCCO3)c(-c3ccc(C)cc3)[nH]2)cc1 (stereo not drawn) | -0.94% |
| CC(C)(CN=C1NS(=O)(=O)c2ccccc21)CNC(=O)CN1C(=O)c2ccccc2C1=O | 0.96% |
| O=C(CC(NC(=O)c1ccccc1Cl)c1ccccc1)NC1=NCCS1 (stereo not drawn) | 2.83% |
| CC1(C)CC(=O)C2=C(C1)NC(=O)CC2c1ccc(N(CCC#N)CCC#N)cc1 (stereo not drawn) | -4.28% |
| CC(C)(C)OC(=O)N/N=C/c1c[nH]c2ccccc12 | 2.23% |
| Cc1ccc(NC(=O)c2cccc(C(=O)OC(C)C)n2)c(Br)c1 | -4.22% |
| NNC(=O)c1cncn1-c1ccc(F)cc1 | -2.24% |
| Cc1ccc(NC(=O)CN2C(=O)N/C(=C/c3cc(C)n(-c4cccc(C(=O)O)c4)c3C)C2=O)cc1 | 14.9% (active) |
| O=c1c(Br)c(N2CCOCC2)cnn1-c1ccccc1 | -4.84% |
| C=CCN(CC=C)Cc1c(O)ccc2c1oc(=O)c1ccccc12 | -2.23% |
| COC(=O)c1ccc(NC(=O)CCS(=O)(=O)c2ccc(Br)cc2)cc1 | 3.55% |
| COc1ccc(NC2(C#N)CCCCC2)cc1 | -1.99% |
| Cc1cccc(CN2C(=O)c3ccccc3Sc3ccc(C(=O)O)cc32)c1 | 14.3% (active) |
| Cc1nc([N+](=O)[O-])cn1-c1nc2ccccn2c1[N+](=O)[O-] | -6.37% |
| O=C(CNc1cccc(C(F)(F)F)c1)N/N=C/c1ccccc1C(=O)O | 13.4% (active) |
| O=C(O)COc1c(Cl)cc(/C=C2\NC(=O)NC2=O)cc1Br | 3.85% |
| CCN(CC)S(=O)(=O)c1ccc2nc(CCl)[nH]c2c1 | -0.14% |
| Clc1nssc1=Nc1ccc(Br)cc1 | 18% |
| O=C1[C@H]2C(c3ccccc3)=NN(c3ccccc3)[C@H]2C(=O)N1c1ccccc1 | 14.2% (active) |
| COc1cc([N+](=O)[O-])ccc1NC(=O)Cc1ccc(F)cc1 | 4.76% |
| CC12CC(NC(=O)N1c1ccc(C(=O)N3CCN(c4ccc(F)cc4)CC3)cc1)c1ccccc1O2 (stereo not drawn) | -2.33% |
| Cc1ccc(OCC(=O)N/N=C\c2ccc(C)o2)c(C)c1 | 1.64% |
| N#C/C(=C/c1ccncc1)c1nc2ccccc2s1 | -6.23% |
| O=C(c1cccs1)N1CCN(c2ncccn2)CC1 | -2.05% |
